Screens (PubChem BioAssay)
Hits are enriched below; roughly 21% of the tested compounds scored in any of these assays.
Shiga inhibitor: Shiga toxin inhibition; 290,000 tested, 9.2% active; Vero cells, Shiga toxin protein synthesis inhibition reporter; inhibition, % at 38.7 µM; in the data active means inhibition mostly above about 28%, no sharp cut-off; inactive means mostly below about 43%; further: 0% is about no effect
Pf growth 96h: P. falciparum growth inhibition at 96 hour, primary screen for plastid delayed-death inhibitors; P. falciparum luciferase reporter growth, 96 h; Potency, µM (titrated, usually from 28.7 µM), for inactives: at the top dose activity change, negative = inhibition, most hits filed as inhibitors; 320,000 tested, 6.9% active; further: potency means the concentration at half of the fitted maximal effect; on the % scale 0 is the no-effect control and ±100 the full control effect
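Plates of compound plus infected erythrocytes (2% hematocrit, 0.05% parasitemia final) incubate 96 hours, 37 C, 5% CO2. Detection reagent added; reduced luminescence from the parasites' luciferase reporter flags inhibition.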
CHX counter: counter-screen for Shiga toxin inhibitors: cycloheximide protein synthesis inhibition; cell reporter, cycloheximide protein synthesis inhibition counterscreen; max response, %; 300,000 tested, 12% active; AID 2314; in the data active means max response mostly above about 13%, no sharp cut-off; inactive means mostly below about 14%; further: read at 38.3 µM for the half of the compounds with a filed dose; 0% is about no effect
Pf growth 48h: inhibits P. falciparum growth in the first generation, 48 h; 310,000 tested, 5.9% active; Potency, µM (doses to about 28.7 µM), for the others: at the top dose activity change, negative = inhibition, usual class: inhibitors; P. falciparum luciferase growth in erythrocytes, 48 h; further: potency means the concentration at half of the fitted maximal effect; on the % scale 0 is the no-effect control and ±100 the full control effect
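Here the parasites carry a stable luciferase gene and grow inside erythrocytes in Albumax-based RPMI medium with compound for one erythrocytic cycle. Activity is scored as loss of luminescent signal.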
AMA1-RON2 inh: inhibitors of Plasmodium falciparum AMA1-RON2 interaction; AlphaScreen AMA1-biotinylated RON2 peptide binding; Potency, µM (top dose mostly 58.2 µM), for inactives: at the top dose activity change, negative = inhibition, most hits filed as inhibitors; 360,000 tested, 0.2% active; AID 720542;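 further: potency means the concentration at half of the fitted maximal effect; 0% = vehicle wells and -100% = peptide control; nearly all actives have a fitted effect of over 45% in size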
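AMA1 (3D7) with his tag at 25 nM final met compounds first, then biotinylated RON2 peptide at 25 nM; detection used donor plus acceptor beads, 10 µg/mL apiece, read by AlphaScreen after 30 min at room temperature.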
HCV inhibitor: inhibitors of hepatitis C virus infection; 340,000 tested, 3.4% active; Huh7.5.1 HCVcc-Cre infection, luciferase reporter, 44 h; Potency, µM (top dose mostly 41.8 µM), inactives show at the highest dose activity change, negative = inhibition, usual class: inhibitors; further: potency means the concentration at half of the fitted maximal effect; on the % scale 0 is the no-effect control and ±100 the full control effect
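Antiviral activity was scored by luciferase reporter output from cells infected with HCVcc-Cre (~0.5 moi) in presence of compound, 44 h infection period, cells seeded 1,000/well 4 h prior.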
Starred values were filed as active, the others as inactive; i = inactive; ? = inconclusive; / = no result shown; [ ] = dose if it differs, or a comment. Unless noted, the call rests on the fitted dose curve; in most records, active means well fitted curve in the direction sought with a large enough effect; inconclusive means small, poorly fitted or top-dose-only effect, or another doubt; inactive means no such curve, though single readings can be large; an effect the other way counts as inactive or inconclusive.

SMILES | Shiga inhibitor | Pf growth 96h | CHX counter | Pf growth 48h | AMA1-RON2 inh | HCV inhibitor
COC(=O)c1ccc(C(=O)Nc2nc3cc(N)c(C)cc3s2)cc1 | 18 | 20% | -1 | -8% | 5% | -6%
CCc1cc(Cn2nc(-c3ccccc3)cc2C(=O)NCc2cccc(Br)c2)on1 | / | / | / | / | 8% | 3.2µM*
O=C(CCSc1ccccc1)Nc1ccccc1Br | 74* | 37% | 40* | ? | 10% | -4%
CC(=O)N1CCN(C(=O)c2c(-c3ccccc3)noc2C)CC1 | / | 7% | / | -10% | 3% | -9%
Clc1ccc2nc(CSc3nc4ccccc4o3)cn2c1 | 129* | ? | 37* | 93% | -9% | -1%
O=C(/C=C/c1ccccc1)NCCSCc1ccccc1Cl | -23 | ? | 11* | ? | 0% | -12%
Cc1cc(OCC(=O)Nc2ccc(S(=O)(=O)N3CCN(C)CC3)cc2)cc(C)c1Cl | -13 | 12% | -4 | ? | -18% | 11µM*
CCCCOC(=O)Nc1ccc(C(C)C)cc1 | 86* | 74% | 40* | 246% | 7% | -21%
Clc1c(-c2nnc3n2CCC3)sc2ccccc12 | 50 | ? | 15* | ? | 5% | ?
COc1ccc(C(=O)NNC(=O)c2ccc(F)c(S(=O)(=O)N3CCOCC3)c2)cc1 | / | / | / | / | -3% | 1%
CC(SC1=NCCN1S(=O)(=O)c1ccc(F)cc1)c1ccccc1 (centres undefined) | 0 | 12µM* | 1 | ? | 17% | ?
CCNC(=S)N/N=C/c1ccc(F)cc1 | -9 | ? | 0 | -1% | / | /
COc1ccc(N2CCn3c2nc2c3c(=O)n(CCCc3ccccc3)c(=O)n2C)cc1 | -11 | ? | -2 | 7% | / | /
CC1(C)CC(=O)C2=C(C1)NC1=C(C(=O)c3ccccc31)C2c1ccc(Cl)cc1 (centres undefined) | 8 | ? | -3 | ? | ? | 11µM*
CC(C)n1c(=O)nc(-c2ccccc2)c2cc3c(cc21)OCO3 | / | / | / | / | -3% | /
CCOC(=O)Cc1csc(NC(=O)c2c(O)c3c(n(CC(C)C)c2=O)CCCC3)n1 | 4 | 69% | -4 | 9% | 34% | ?
Cc1ccc(OCCCC(=O)Nc2ccccc2C(F)(F)F)cc1 | -7 | -14% | -1 | 8% | 7% | 8%
CCC(c1nnnn1C1CCCC1)N1CCN(c2cccc(OC)c2)CC1 (centres undefined) | -25 | 27% | 1 | 12µM* | 0% | 17%
O=C1c2ccccc2C(=O)N1C1C(=O)N2CCSC12C(=O)OCc1ccccc1 (centres undefined) | / | / | / | / | 1% | 22%
CCCCC1CCC(c2nc(-c3cccnc3)no2)CC1 (centres undefined) | -16 | 64% | 15 | ? | 6% | 14%
O=C(N/N=C/c1ccncc1)c1cccc(N/N=C/c2ccncc2)c1 | 15 | ? | 3 | -15% | 0% | -7%
CN1CCN(CCCNC(=O)c2cn(C3CCCCC3)c(=O)c3c2c2ccccc2n3C)CC1 | -9 | 21% | -4 | / | -8% | -14%
C=C(C)C1CC=C(C)/C(=N\NC(=S)Nc2ccc(C)cc2)C1 (centres undefined) | 54* | 10µM* | 23* | 15µM* | -8% | ?
C/C(=N\N=C(/N)c1nonc1N)c1ccc2c(c1)OCO2 | 55* | 167% | 81* | 297% | 10% | ?
CCCCCNC(=O)C1C(=O)Nc2ccccc2C(=O)N1c1ccc(OC)cc1 (centres undefined) | / | / | / | / | 3% | /
SMILES | Shiga inhibitor | Pf growth 96h | CHX counter | Pf growth 48h | AMA1-RON2 inh | HCV inhibitor
CCCNS(=O)(=O)c1cc(CN2C(=O)c3cccnc3C2=O)ccc1OC | 31 | ? | -10 | 4% | 21% | 6%
Cc1c(C(=O)NCc2ccco2)sc(=O)n1Cc1ccc(S(C)(=O)=O)cc1 | / | / | / | / | -4% | /
CCCn1c(C)cc(/C=C(\C#N)C(=O)OCC(=O)NC(=O)NCC)c1C | 18 | / | 6 | 1% | -2% | ?
CCCC(=O)N1CCC1(C)C(=O)Nc1ccc(OC)c(OC)c1 (centres undefined) | / | / | / | / | 3% | /
CCCOc1ccc(N2C(=O)CC(N(CCc3ccccc3)C(=O)c3ccccc3)C2=O)cc1 (centres undefined) | 14 | 25% | 21* | 1% | 16% | -4%
O=C1CSc2ccc(C(=O)O)cc2N1 | -9 | 12µM* | -3 | 3% | 1% | 8%
CC(C)(C)C1c2[nH]c3ccccc3c2CCN1Cc1cccc(OCCO)c1 (centres undefined) | 37 | ? | 11* | 27% | -1% | -14%
COCC1CCCN(C(=O)c2ccc3oc(Cc4ccc(Cl)cc4)nc3c2)C1 (centres undefined) | 18 | -3% | 21 | ? | 5% | -22%
COc1ccc(/C=N/NC(=O)CNC(=O)c2ccncc2)cc1 | -4 | ? | -2 | 0% | 4% | 14%
O=C1c2ccccc2C(=O)C1c1ccc(Cl)cc1 | 47 | ? | 27* | ? | -5% | /
Cc1cc(OCc2cc(C(=O)N(C)C3CCOCC3)no2)cc(C)c1Cl | 126* | -13% | 86* | -9% | -8% | /
COc1ccc(-c2nc(CN(CC3CCC(=O)N3)C(C)C)c(C)o2)c(C)c1C (centres undefined) | 87* | 32% | 25* | 0% | -1% | ?
O=C1CC(C(=O)O)C(c2ccccc2)c2ccccc21 (centres undefined) | / | / | / | / | -1% | 15%
CC(NCc1ccc([N+](=O)[O-])cc1)C1COc2ccccc2O1 (centres undefined) | 6 | 0% | -3 | / | ? | 12%
Cc1ccsc1C(=O)Nc1ccc(O)c(-c2nc3ccccc3s2)c1 | 45 | 63%[5.75 µM] | 18* | 41%[5.75 µM] | 7% | ?
Nc1nc(CN2CCN(c3cccc(Cl)c3)CC2)nc(N2CCCc3ccccc32)n1 | -20 | / | -2 | ? | -22% | 6%
COc1ccc(-n2ncc(C(C)NS(=O)(=O)c3ccc(C)s3)c2C)cc1 (centres undefined) | 14 | 8.3µM* | -3 | 7% | -8% | 0%
COc1ccc2c(Cl)c(-c3nnc4n3CCCCC4)sc2c1 | 34 | -22% | 25* | / | -3% | -14%
O=C(c1ccc(C(=O)N2CCCc3ccccc32)s1)N1CCCc2ccccc21 | -13 | ? | -2 | 0% | -6% | ?
COc1ccc([C@@H]2CNC(=O)C2)cc1OC1CCCC1 | / | -13%[12.8 µM] | / | -6%[12.8 µM] | / | /
Cc1ccc(S(=O)(=O)/C(=C/Cl)NC(=O)c2ccccc2)cc1 | 13 | ? | 15* | -15% | 5% | ?
N=C(SC1CC(=O)N(c2ccc(F)cc2)C1=O)N1N=C(c2ccccc2)CC1c1ccccc1 (centres undefined) | 4 | 33% | -2 | 2.1µM* | -8% | 35%
COc1ccc(NC(=O)c2ccc(-c3ccccc3Cl)o2)cc1 | 34 | 70% | 43* | 63% | 6% | -25%
CC(C)(C)C(=O)CSc1ccc(S(=O)(=O)N2CCN(Cc3ccccc3)CC2)cn1 | / | ? | / | ? | -8% | -10%
Cc1nc(SCc2ccccc2)c([N+](=O)[O-])[nH]1 | 21 | 16% | -1 | ? | 9% | 1%
